According to the supplement of paper PMC13380429:

Tests used:
[1] = system: Vero E6 infected with SARS-CoV-2; assay: morphology score (similarity to uninfected cells); higher = more like uninfected cells; conditions: 24 h
[2] = system: Vero E6 infected with SARS-CoV-2; assay: SARS-CoV-2 infection rate relative to infected DMSO; higher = more infection, active = 60 or less; conditions: 24 h

| Compound | morphology score [1] | SARS-CoV-2 infection rate [2] |
| --- | --- | --- |
| CC1CC(OC(=O)C(O)c2ccccc2)CC(C)(C)C1 (stereo not given) [cyclandelate] (10 µM) | 0.115 | 98% (inactive) |
| COc1ccc(S(=O)(=O)N2CCC[C@H]2C(=O)Nc2cc(C)cc(C)c2)cc1 (10 µM) | -0.0886 | 113% (inactive) |
| C[C@H](NC(=O)CNC(=O)c1cccc(Cl)c1)c1ccccc1 (10 µM) | 0.0656 | 102% (inactive) |
| O=C(CCBr)N1CCN(C(=O)CCBr)CC1 [pipobroman] (10 µM) | 0.23 | 98.5% (inactive) |
| Cc1ncc([N+](=O)[O-])n1CCO [metronidazole] (10 µM) | -0.0912 | 118% (inactive) |
| O=C(O)Cc1ccc(CCNS(=O)(=O)c2ccc(Cl)cc2)cc1 [daltroban] (10 µM) | 0.136 | 97.5% (inactive) |
| Cc1[nH]c(/C=C2\C(=O)Nc3ccccc32)c(C)c1CCC(=O)O [orantinib] (10 µM) | 0.123 | 92.5% (inactive) |
| CN1CC2c3ccccc3Oc3ccc(Cl)cc3C2C1 (stereo not given) [asenapine] (10 µM) | 0.67 | 41% (active) |
| C=CC(=O)Nc1ccc2ncnc(Nc3ccc(OCc4cccc(F)c4)c(Cl)c3)c2c1 (10 µM) | -0.0546 | 102% (inactive) |
| CC[N+](CC)(CC)CCC(O)(c1ccccc1)C1CCCCC1 (stereo not given) [tridihexethyl] (10 µM) | -0.09 | 110% (inactive) |
| O=S(=O)(Cc1ccccc1)Nc1ccc(-c2ccc3c(cnn3-c3ccc(F)cc3)c2)c(C(F)(F)F)c1 (10 µM) | 0.22 | 91.5% (inactive) |
| CCOC(=O)CC(=O)N1CCSC1COc1ccccc1OC (stereo not given) [moguisteine] (10 µM) | 0.165 | 99.5% (inactive) |
| CCC(=O)O[C@]1(C(=O)COC(C)=O)CC[C@H]2[C@@H]3C[C@H](C)C4=CC(=O)C=C[C@]4(C)[C@H]3[C@@H](O)C[C@@]21C [methylprednisolone-aceponate] (10 µM) | 0.0786 | 108% (inactive) |
| C[C@H](Oc1ccc(S(C)(=O)=O)cc1C(=O)N1CCN(c2ncc(C(F)(F)F)cc2F)CC1)C(F)(F)F [bitopertin] (10 µM) | 0.119 | 108% (inactive) |
| CN1C2CCC1CC(OC(=O)C(O)c1ccccc1)C2 (stereo not given) [Homatropine Bromide] (10 µM) | 0.0164 | 108% (inactive) |
| O=C(Cc1ccc(-c2ccccc2)cc1)Nc1ccccn1 [difenpiramide] (10 µM) | 0.431 | 62% (inactive) |
| Cc1cc(NCCO)nc(-c2ccc(Br)cc2)n1 (10 µM) | 0.269 | 101% (inactive) |
| NS(=O)(=O)c1cc2c(cc1Cl)N=CNS2(=O)=O [chlorothiazide] (10 µM) | -0.179 | 106% (inactive) |
| CN(Cc1ccc(C(C)(C)C)cc1)Cc1cccc2ccccc12 [butenafine] (10 µM) | 0.502 | 71% (inactive) |
| COC(=O)C1=C(C)NC(C)=C(C(=O)OCCSc2ccccc2)[C@@H]1C (10 µM) | 0.0793 | 94.5% (inactive) |
| C=C1/C(=C\C=C2/CCC[C@]3(C)[C@@H]([C@H](C)OCCC(C)(C)O)CC[C@@H]23)C[C@@H](O)C[C@@H]1O [maxacalcitol] (10 µM) | -0.0664 | 122% (inactive) |
| COCC1=C(C(=O)O)N2C(=O)[C@@H](NC(=O)/C(=N\OC)c3csc(N)n3)[C@H]2SC1 [cefpodoxime] (10 µM) | 0.105 | 104% (inactive) |
| O=Cc1cn(Cc2ccc(Cl)cc2)c2ccccc12 [oncrasin-1] (10 µM) | 0.108 | 110% (inactive) |
| CC(C)CN(C[C@@H](O)[C@H](Cc1ccccc1)NC(=O)O[C@H]1CO[C@H]2OCC[C@H]21)S(=O)(=O)c1ccc(N)cc1 [darunavir] (10 µM) | 0.156 | 107% (inactive) |
| N#C/C(=C\c1ccc(O)c(O)c1)C(=O)OCCc1cccs1 (10 µM) | -0.0101 | 108% (inactive) |
| Nc1nc(=O)c2c([nH]1)NCC(CNc1ccc(C(=O)N[C@@H](CCC(=O)O)C(=O)O)cc1)N2C=O (stereo not given in full) [leucovorin] (10 µM) | -0.0198 | 89.8% (inactive) |
| Cc1cc(C)c(CNC(=O)c2cc(-c3ccc(N4CCN(C)CC4)nc3)cc3c2c(C)cn3C(C)C)c(=O)[nH]1 (10 µM) | 0.171 | 98% (inactive) |
| CC(=O)c1ccc2c(c1)[C@H](NC(=O)c1ccc(F)c(Cl)c1)[C@H](O)C(C)(C)O2 [tonabersat] (10 µM) | 0.372 | 94.5% (inactive) |
| CCCN(CCC)CCc1cccc2c1CC(=O)N2 [ropinirole] (10 µM) | -0.139 | 112% (inactive) |
| C[N+](C)(C)CC(=O)O [betaine] (10 µM) | 0.11 | 102% (inactive) |
